Assay outcomes deposited in PubChem by several laboratories.
A selection: hits, their analogues and other compounds. The true share with any hit is near 2.1%.
S1P2 ag: S1P2 (human) receptor agonism; S1P2-expressing cell line, agonist reporter read-out; activation, % at 4.5 µM; 97,000 compounds, 0.46% hits; AID 729; in the data active = activation above about 16%;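 also: 0% = vehicle low control and 100% = maximal reference agonist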
Target sequence (O95136 whole entry, looked up): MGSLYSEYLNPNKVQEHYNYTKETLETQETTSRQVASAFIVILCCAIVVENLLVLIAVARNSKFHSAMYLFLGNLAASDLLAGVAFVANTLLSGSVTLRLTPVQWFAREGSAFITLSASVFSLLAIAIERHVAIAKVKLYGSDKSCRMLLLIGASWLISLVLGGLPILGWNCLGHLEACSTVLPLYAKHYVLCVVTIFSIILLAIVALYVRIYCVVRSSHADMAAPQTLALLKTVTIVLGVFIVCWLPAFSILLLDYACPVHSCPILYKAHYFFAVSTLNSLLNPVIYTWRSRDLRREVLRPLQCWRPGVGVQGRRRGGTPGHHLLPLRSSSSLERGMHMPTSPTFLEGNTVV
GALR2 blocker: antagonists of human galanin receptor 2 (GALR2); AID 828; GALR2-expressing cells, antagonist mode; O43603; inhibition, % at 4 µM; 140,000 compounds, 0.39% hits; in the data active = inhibition above about 27%;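 also: cells stimulated with galanin 1-16 at roughly its EC80; 0% = agonist challenge control and 100% = basal control without agonist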
S1P2 blocker: S1P2 (human) receptor antagonism | AID 736 | 97,000 compounds, 0.21% hits | cell-based S1P2 antagonist assay, inhibition at 5 uM | inhibition, % at 5 µM; in the data active = inhibition above about 45%;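 also: CRE beta-lactamase reporter cells expressing human S1P2 stimulated with S1P; 0% = agonist at EC80 alone and 100% = agonist plus reference antagonist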
GALR2 ag: activates the human galanin receptor 2. O43603. GALR2-expressing cells, agonist activation read-out. activation, % (concentration not given with the values). 140,000 compounds, 0.48% hits. AID 803; in the data active = activation above about 5%, passing the limit was not always enough;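 also: 0% = vehicle buffer wells and 100% = reference agonist at full effect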
DAT uptake mod: changed human dopamine transporter uptake under cocaine IC80; Q01959; LLC-PK1 hDAT cells, [14C]-dopamine uptake with cocaine IC80; actives deviate in either direction; B-score at 10 µM; 110,000 compounds, 1.3% hits;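 active = Z score or B-score, a plate-position-corrected score, falls beyond the plate's 99.7% confidence bounds, in either direction; inactive = both scores lie inside the 99.7% bounds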;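 also: scored against the spread of the other compound wells on the same plate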
* = called active by the depositor; / = no result given.

SMILES | S1P2 ag | GALR2 blocker | S1P2 blocker | GALR2 ag | DAT uptake mod
Nc1nc(Br)c2c(F)cccc2c1-c1ccc(Cl)cc1 | 38* | 7 | -8 | 13* | 1.1
CC(C)c1nc2sc3c(=O)n(N)cnc3c2c2c1COC(C)(C)C2 | / | 5 | / | 0 | /
CCC1SC2=NC(C)=C(C(=O)OCCOC)C(/C=C/c3ccccc3OC)N2C1=O (configuration not stated) | -2 | -10 | 7 | 0 | -7.6*
C=CCn1c(=O)c2ccccc2n2c(SCc3nc4ccccc4s3)nnc12 | -3 | 13 | -4 | 1 | 3.6*
COC(=O)C1=C(C(=O)OC)[C@@H]2Nc3ccccc3[C@@]23C[C@@H](C(=O)OC)N(C(C)=O)C3=N1 | / | / | / | / | -0.068
CCC(=O)Nc1nc2ccc(NC(C)=O)cc2s1 | -10 | -19 | 5 | -2 | 0.36
c1cncc(-c2nc(NCC3COc4ccccc4O3)c3ccccc3n2)c1 (configuration not stated) | 4 | 5 | -7 | -1 | /
Cn1c(C(=O)Nc2ccc3c(c2)OCCO3)cc2sccc21 | -7 | 8 | 8 | -1 | 2.2*
O=C(Nc1ccccc1Cl)N1CCN(c2ccc3nnc(-c4ccccc4)n3n2)CC1 | -4 | 4 | 21 | 0 | 0.38
COc1ccc(S(=O)(=O)N2CCN(c3ccc4nnc(-c5ccc(F)cc5)n4n3)CC2)cc1 | -7 | -4 | 48* | 1 | 0.024
Cc1ccc(OCc2nnc(SCC(=O)NCc3ccco3)n2C)cc1 | -4 | -4 | -11 | -1 | 0.88
CCOC(=O)C1=C(C)Nc2sc(C(=O)c3ccc(C)cc3)c(N)c2C1c1ccc(C(=O)OC)cc1 (configuration not stated) | / | 1 | / | 5.5* | /
Cc1c(NC(=O)c2cccnc2C(=O)O)cccc1C(=O)O | / | -3 | / | -1 | /
CCOC(=O)c1sc(Nc2nc3c(OC)cccc3s2)nc1C | / | -3 | / | 46* | 1.2
Cc1cccn2c(=O)c3cc(C(=O)NCC4CCCO4)c(=N)n(Cc4cccnc4)c3nc12 (configuration not stated) | / | 4 | / | 1 | -0.15
COCCCNc1oc(COc2ccc(Cl)cc2Cl)nc1C#N | -4 | -8 | 6 | 0 | 2.2*
Cc1ccc(/C(N)=N/OC(=O)C23CC4CC(CC(C4)C2)C3)cc1 | -6 | 1 | 2 | 0 | -7.1*
CCCC(=O)N1CCN(c2ccc(NC(=O)c3cc4ccccc4o3)cc2Cl)CC1 | -6 | 8 | 76* | -3 | 1.8
COc1ccccc1N1CCN(C(c2cccs2)C(C)NS(=O)(=O)c2ccccc2)CC1 (configuration not stated) | / | 0 | / | 0 | 0.33
COC(=O)c1ccccc1NC1=C/C(=N\S(=O)(=O)c2cccs2)c2ccccc2C1=O | -4 | 3 | 21 | 1 | -3*
COc1cc(-c2nnc3n2N=C(c2ccccc2)CS3)cc(OC)c1OC | 34* | -7 | -26 | 1 | 0.38
O=C(Nc1cccc(O)c1)c1cnn2cccnc12 | -1 | 5 | 4 | -2 | -0.86
O=C(Nc1ccc(N2CCN(C(=O)c3ccccc3)CC2)c(Cl)c1)c1ccco1 | -4 | 12 | 16 | -2 | 0.21
S=C(Nc1ccccc1)N1CCCCCC1 | -1 | 0 | 10 | -2 | -8.4*
N#C/C(=C\c1cn[nH]c1-c1ccccc1)C(=O)NC1CCCCCC1 | -3 | -4 | 8 | -1 | 2.1
SMILES | S1P2 ag | GALR2 blocker | S1P2 blocker | GALR2 ag | DAT uptake mod
CC(C)c1ccc(Nc2cnn(C34CC5CC(CC(CC(=O)O)(C5)C3)C4)c(=O)c2Cl)cc1 | -7 | -10 | -4 | -2 | 1.2
CS(=O)(=O)N(CCc1ccccc1)CC(=O)NCc1ccccn1 | -5 | -2 | 14 | 0 | 1.5
COc1ccc(S(=O)(=O)N2CCCC(C(=O)Nc3cccc(C(C)=O)c3)C2)cc1 (configuration not stated) | 0 | 9 | -23 | -2 | 1.9*
c1ccc2c(c1)OCCOCCOCCOCCOCCOc1ccccc1OCCOCCOCCO2 | / | -13 | / | -1 | /
CC(=O)N1CCCc2cc(S(=O)(=O)NCCC3=CCCCC3)ccc21 | / | 11 | / | -1 | 0.15
COc1ccc(C2CC(c3cccs3)=NN2C(=O)c2ccc(Br)o2)cc1 (configuration not stated) | / | -4 | / | 1 | /
COc1ccc(N=c2oc3cc(O)ccc3cc2C(=O)NCC2CCCO2)cc1 (configuration not stated) | 18* | -26 | -43 | 16* | -2.4
Cc1ccc(N=c2oc3cc(O)ccc3cc2C(N)=O)cc1 | 17* | -16 | -2 | 42* | -0.86
O=C(Nc1ccc2c(c1)OCCO2)c1ccccc1F | -10 | -7 | 8 | -1 | -1.8*
Cc1nc2cc(NC(=O)COc3ccc(C#N)cc3)ccc2n1-c1ccccc1 | -7 | 0 | 8 | -2 | -7.9*
